Source: PubChem BioAssay AID588343 (Broad Institute, 2011)
Hit rate of the full screen: of about 1,200 compounds, about 650 (54%) were called active. Roughly 5% stayed inconclusive and do not appear here.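 How the source made its calls: active means signal-lowering curve whose fitted half-maximal concentration is at or below ten times the top valid dose tested; inconclusive means flat curve with 30 to 70% inhibition, or poor fit; inactive means signal increase, flat within 30%, or potency beyond limit.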 So high a share suggests a set chosen from earlier hits. A selection follows. Entries with a potency or affinity are not part of this list.

Test: inhibitors of LMP1-driven NF-kB reporter, dose response, cell-based, HEK293, luciferase, cherry-pick (AID 588343)
Details: HEK293 LMP1 TES2 NF-kB luciferase reporter, 16 h; series mostly up to 35 µM

outcome, inactive:
CCON1C(=O)C2(CCCCC2)C(=O)C12C=CCCC2 (stereo not given)
CCN(CC)c1ccc(NC(=O)c2cccc(F)c2)c(C)c1
CCOC(=O)CCSc1nc(N2CCOCC2)c2c(c1C#N)CC(C)(C)OC2
CSc1nc(C)nc2c1c(=O)n(C)c(=O)n2C
COCCn1c(SCc2ccc(C(=O)OC)o2)nnc1-c1c[nH]c2ccccc12
CCOc1ccc(NC(=O)CCc2nnc3ccc(N4CCC5(CC4)OCCO5)nn23)cc1
COc1ccc(C2CC(C(F)(F)F)n3ncc(C(=O)NCc4cccnc4)c3N2)cc1OC (stereo not given)
CCCCCC(=O)NC(=S)Nc1ccc(Br)cc1C
CC(CNC1CCCCC1)OC(=O)c1ccccc1 (stereo not given)
CCC(=O)NC(=S)Nc1ccccc1C(F)(F)F
CCN(C(=O)c1cccc(NC(=O)c2ccccc2)c1)C1CCCCC1
COc1ccc(C(=O)N(CN2CCCC2=O)c2cc(C)on2)cc1OC
O=C1OCC2=C1C(c1ccc3c(c1)OCO3)c1cc3c(cc1O2)OCO3 (stereo not given)
CNC1(C)[C@H]2CC[C@H](C2)C1(C)C (stereo not given in full)
Cc1ccc(NC(=O)/C=N/OCC(=O)NCc2ccccc2Cl)cc1
COCC(=O)N(C)c1nnc(-c2ccccn2)s1
Cc1cc(C)cc(C(=O)NCCC(=O)NCc2cc(=O)n(C)c(=O)n2C)c1
CCOCCCNC(=O)CN1C(=O)/C(=C\c2ccc(C)cc2)Sc2ccccc21
Cc1ccc(S(=O)(=O)N2CCC[C@H]2C(=O)Nc2ccccc2C)cc1
CCN(C(=O)c1cc(OC)c(OC)c(OC)c1)C1CCCCC1
C[C@]12CC[C@@H]3c4ccc(OS(=O)(=O)O)cc4CC[C@H]3[C@@H]1CCC2=O
O=c1c([N+](=O)[O-])cn(Cc2ccccc2)c(=O)n1Cc1ccccc1
C[C@@]12C(=O)N(Cc3ccccc3)CC(=O)N1[C@H](/C=C/c1ccccc1)[C@@H]1C(=O)N(c3ccccc3)C(=O)[C@@H]12
O=c1cc(-c2ccccc2)[nH]c2ccc(F)cc12
O=C(C1CC1)N1N=C(c2ccc(Br)cc2)CC1(O)C(F)(F)F (stereo not given)
COc1cc(OC)cc(-c2c(C#Cc3ccsc3)c3cc(-c4cc(OC)c(OC)c(OC)c4)ccc3n2C)c1
CCCc1nc(SCC(=O)NCc2ccco2)c2c(=O)n(C)c(=O)n(C)c2n1
Cc1cccn2c(=O)c(C=NCCO)c(NCc3ccco3)nc12
Cc1cccc(Nc2nc(Cl)ncc2F)c1C
COc1ccccc1C=NN=Cc1ccccc1O
